Several values for one entry are separate records, joined by “and”; a condition that tells them apart may be missing. Identical values can stand only once. Records with an inconclusive call do not appear. A number with no mark means an inactive call. Activity calls are given as the source filed them. Calls follow the shape of the dose curve; as a rule, active = well fitted curve in the direction sought with a large enough effect; inconclusive = small, poorly fitted or top-dose-only effect, or another doubt; inactive = no such curve, though single readings can be large; an effect the other way counts as inactive or inconclusive.

For test [1], the target named is Cellular tumor antigen p53 (Homo sapiens) (UniProt P04637). Put plainly: Primary qHTS for small molecule compounds that upregulate eGFP-tagged delta133p53alpha (in N-terminal) cells. (AID 2060322). Also: nearly all actives have a fitted effect of over 75% in size.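 As to activation: series mostly up to about 56 µM; 0% = DMSO vehicle and 100% = reference activator.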 To be noted: NCI-H358 eGFP-delta133p53alpha fluorescence, 24 h; activation: stronger effect = higher value. The procedure, abridged: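 NCI-H358 cells pre-induced 24 h with 10 ng/ml doxycycline to express N-terminal eGFP-delta133p53alpha, then dosed 24 h at 37C without doxycycline; fixed, Hoechst-stained, GFP intensity by laser scanning cytometry, normalized to DMSO (0%) and 57.5 uM 5-azacytidine (100%).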
Cellular tumor antigen p53 (Homo sapiens), sequence (P04637 whole entry, looked up): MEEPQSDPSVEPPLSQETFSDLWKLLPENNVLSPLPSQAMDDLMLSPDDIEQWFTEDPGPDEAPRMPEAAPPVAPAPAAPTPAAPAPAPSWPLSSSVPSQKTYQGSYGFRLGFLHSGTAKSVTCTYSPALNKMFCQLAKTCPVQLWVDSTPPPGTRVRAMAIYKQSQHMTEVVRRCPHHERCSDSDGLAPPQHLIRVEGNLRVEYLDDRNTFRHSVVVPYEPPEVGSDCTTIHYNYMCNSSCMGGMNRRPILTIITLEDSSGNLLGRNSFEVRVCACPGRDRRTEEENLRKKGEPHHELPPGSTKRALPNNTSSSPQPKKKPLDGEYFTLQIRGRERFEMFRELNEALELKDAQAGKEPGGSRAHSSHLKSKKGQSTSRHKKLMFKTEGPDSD

The nature of test [2]: BET inhibitor-based combinations targeting novel dependencies in MECOM-rearranged (r) AML: SET-2 cell line (AID 2202231). Also: nearly all actives have a fitted effect of over 35% in size.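 As to viability: plate controls were DMSO treated cells for no effect and wells without cells for full effect.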 To be noted: SET-2 AML cells viability, CellTiter-Glo luminescence, 48 h; viability: stronger effect = lower value, concentration not given here. In outline:
(§1)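 Each compound was tested at eleven concentrations on cells seeded at 500/well. After two days' incubation, ATP-based luminescence reported viability; responses relative to DMSO and blank wells yielded AUC and cell-line-centred Z-AUC.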
On the technique in general: Cellular ATP, detected with luciferase, serves as a proxy for viable cell number.

Test [3] can be described thus: BET inhibitor-based combinations targeting novel dependencies in MECOM-rearranged (r) AML: OCI-AML3 cell line (AID 2202232). Also: nearly all actives have a fitted effect of over 35% in size. As to conditions: Potency: OCI-AML3 viability. The procedure, abridged:
as §1

Test [4] can be described thus: BET inhibitor-based combinations targeting novel dependencies in MECOM-rearranged (r) AML: MV-4-11 cell line (AID 2202233). Also: nearly all actives have a fitted effect of over 45% in size. The procedure, abridged: (§2)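 First, 500 cells per well were seeded; next, drugs were pinned as 11-point doses; then plates sat 48 hr in the incubator; finally CellTiter-Glo was added and luminescence read, with AUC and Z-AUC computed.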
A short description of test [5]: BET inhibitor-based combinations targeting novel dependencies in MECOM-rearranged (r) AML: HNT-34 cell line (AID 2202234). Also: nearly all actives have a fitted effect of over 35% in size. In outline: as §2
Test [6] can be described thus: BET inhibitor-based combinations targeting novel dependencies in MECOM-rearranged (r) AML: UCSD-AML1 cell line (AID 2202235). Also: nearly all actives have a fitted effect of over 40% in size. The procedure, abridged:
as §2

A short description of test [7]: BET inhibitor-based combinations targeting novel dependencies in MECOM-rearranged (r) AML: AML-194 cell line (AID 2202237; also: nearly all actives have a fitted effect of over 40% in size). The procedure, abridged: as §1
Test [8] in a line: BET inhibitor-based combinations targeting novel dependencies in MECOM-rearranged (r) AML: AML-191 cell line (AID 2202236; also: nearly all actives have a fitted effect of over 35% in size). The procedure, abridged:
as §1
Potency is read from the fitted curve at half-maximal effect.

As a reminder, the viability is a read-out of living cells in per cent, often relative to untreated cells. In the case of `C#C[C@]1(O)CC[C@H]2[C@@H]3CCc4cc(OC)ccc4[C@H]3CC[C@@]21C`, the activation in test [1] was -5.08%. Besides, the viability in test [2] was 117%. In addition, the Potency result in test [3], in test [4], in test [5], in test [6] and in test [7] was “inactive” each time.

On to `CCCc1cc(=O)[nH]c(=S)[nH]1`, for which the activation in test [1] is -13.4% and -2.19%. Also, the viability in test [2] was 110%. The Potency entry in test [3], in test [4], in test [5], in test [6], in test [8] and in test [7] was “inactive” throughout.

Turning to `COC1CCC(C(=O)c2ccc3nc4c(cc3c2)CCCO4)CC1` (centres undefined), the activation in test [1] is -1.02%. Also, the viability in test [2] was 105%. The Potency result in test [3], in test [4], in test [5], in test [6], in test [8] and in test [7] was “inactive” each time.

As for `O=C(Nc1c(Cl)cncc1Cl)c1ccc(OC(F)F)c(OCC2CC2)c1`, the activation in test [1] is -4.21%. In test [2], the viability is 98.8%. Besides, the Potency result in test [3], in test [4], in test [5], in test [6], in test [8] and in test [7] was “inactive” each time.

On to `CC(C)Oc1cc(Nc2nc(N[C@@H](C)c3ccc(F)cn3)ncc2Cl)[nH]n1`, for which the Potency in test [1] was 24.3 µM (active); in test [2], 18.6 µM (active); in test [3] it was 16.6 µM (active); in test [4], 0.0934 µM (active); in test [5] it was 16.6 µM (active); in test [8] it was 0.417 µM (active).

`Oc1c(Cl)cc(Cl)c2cccnc12`: in test [1], the activation is 16.4% and -7.96%. Further, the Potency in test [2] was 8.33 µM (active); in test [3] it was 16.6 µM (active); in test [4] it was 11.8 µM (active); in test [5] it was 4.17 µM (active); in test [6], 5.25 µM (active); in test [7], 8.33 µM (active).

Consider `CC(C)[C@H](N)C(=O)OCCOCn1cnc2c(=O)[nH]c(N)nc21`, for which, in test [1], the activation is -14.1% and 18.6%. The viability in test [2] is 92.3%. The Potency result in test [3], in test [4], in test [5], in test [6], in test [8] and in test [7] was “inactive” in each case.

For `Oc1ccc(-c2ccc(-c3cc(Nc4cccc(CNC5CC5)c4)n[nH]3)cc2)c(O)c1`, the Potency in test [1] was 43.2 µM (active); in test [2], 7.42 µM (active); in test [3], 1.86 µM (active); in test [4], 1.18 µM (active); in test [5], 3.72 µM (active); in test [6] it was 2.35 µM (active). The Potency in test [8] was 2.95 µM (active); in test [7], 3.72 µM (active).

On to `CC(=O)O[C@H]1C[C@@H]2CC[C@H]3[C@H]4C[C@H]([N+]5(C)CCCCC5)[C@@H](OC(C)=O)[C@@]4(C)CC[C@@H]3[C@@]2(C)C[C@H]1[N+]1(C)CCCCC1`, for which the activation in test [1] was 5.41%. Further, the viability in test [2] was 114%. Besides, the Potency result in test [3], in test [4], in test [5] and in test [8] was “inactive” throughout.

As for `Cc1cccc(-c2[nH]c(C(C)(C)C)nc2-c2ccc3c(c2)OCO3)n1`, in test [1], the activation was -10.9%. Also, the Potency was 16.6 µM (active) in test [2]; 3.72 µM (active) in test [3]; 2.95 µM (active) in test [4]; 6.61 µM (active) in test [5]; 6.61 µM (active) in test [8]; 6.61 µM (active) in test [7].

Take `CC(C)C(C)C=CC(C)C1CCC2C3=CC=C4CC(O)CCC4(C)C3CCC21C` (centres undefined): in test [1], the activation is 11%. Moreover, in test [2], the viability was 121%. Moreover, the Potency entry in test [3], in test [4], in test [5], in test [8] and in test [7] was “inactive” each time.

Regarding `C/C=C/C(=O)N(CC)c1ccccc1C`, in test [1], the activation was -2.82%. Besides, the viability in test [2] was 107%. Further, the Potency result in test [3], in test [4], in test [5], in test [6], in test [8] and in test [7] was “inactive” in each case.

As for `Cc1ncc([N+](=O)[O-])n1CC(C)O` (centres undefined), in test [1], the activation was 12.6% and -16.1%. The viability in test [2] is 124%. Moreover, the Potency entry in test [3], in test [4], in test [5], in test [6], in test [8] and in test [7] was “inactive” throughout.

Take `Cc1cc2cc3c(C)cc(=O)oc3c(C)c2o1`: the activation in test [1] is -5.86% and 16.7%. Moreover, the viability in test [2] was 111%. Moreover, the Potency result in test [3], in test [4], in test [5], in test [8] and in test [7] was “inactive” in each case.

Consider `Nc1ncnc2ccccc12`, for which the activation in test [1] is 22.8%. In addition, the viability in test [2] is 115%. The Potency result in test [3], in test [4], in test [5], in test [6] and in test [7] was “inactive” in each case.

For the molecule `OC(c1cc(C(F)(F)F)nc2c(C(F)(F)F)cccc12)C1CCCCN1` (centres undefined), the activation in test [1] is -0.154%. Besides, the Potency in test [2] was 26.3 µM (active); in test [3], 18.6 µM (active); in test [4], 20.9 µM (active); in test [5], 23.5 µM (active); in test [8], 23.5 µM (active); in test [7], 20.9 µM (active).

On to `COc1cc([C@@H]2c3cc4c(cc3[C@H](O)[C@H]3COC(=O)[C@@H]23)OCO4)cc(OC)c1OC`, for which the activation in test [1] was 31.7%. Moreover, the Potency in test [2] was 1.18 µM (active); in test [3], 0.833 µM (active); in test [4], 0.833 µM (active); in test [5], 0.417 µM (active); in test [6] it was 0.468 µM (active); in test [8], 0.662 µM (active). Further, in test [7], the Potency is 0.525 µM (active).

For `O=C1NC(O)CCN1[C@@H]1O[C@H](CO)[C@H](O)[C@H]1O` (some centres undefined), the activation in test [1] was -10.6%. The viability in test [2] was 115%. For the same molecule, the Potency entry in test [3], in test [4], in test [5], in test [8] and in test [7] was “inactive” each time.

As to `CCOC(=O)[C@H](CCc1ccccc1)N[C@@H](C)C(=O)N1CCC[C@H]1C(=O)O`, the activation in test [1] is 0%. For the same molecule, the viability in test [2] was 92.2%. Further, the Potency result in test [3], in test [4], in test [5], in test [6] and in test [7] was “inactive” each time.

The values above are taken from PubChem BioAssay (NCATS).
